From PubChem BioAssay (NCI)
About 83,000 compounds went through this panel and 20% of them were active in at least one assay; those are over-represented in the sample as a whole.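 Percent growth is the endpoint: 0 to 100 indicates growth inhibition (40 means 60% inhibition), 0 means no net growth, and negative values indicate cell death.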 Values without a mark were called inactive. Calls of active or inactive are those of the source. The calls were made as follows: active = growth percent below 10; inactive = the rest.

Key:
Assay in all cases: NCI-60 one-dose screen, 48 h (100 = growth as untreated, 0 = no growth, -100 = all killed)
NCI-H322M lung = conditions: 10 µM
HOP-62 NSCLC = conditions: 10 µM
A549/ATCC NSCLC = conditions: 10 µM
COLO 205 colon = conditions: 10 µM
DU-145 prostate = conditions: 10 µM
MALME-3M melanoma = conditions: 10 µM
SF-268 CNS = conditions: 10 µM
SF-295 CNS = conditions: 10 µM
SF-539 CNS = conditions: 10 µM
UACC-257 melanoma = conditions: 10 µM
M14 melanoma = conditions: 10 µM
HCT-15 colon = conditions: 10 µM
HT29 colon = conditions: 10 µM
SNB-75 CNS = conditions: 10 µM
SNB-19 CNS = conditions: 10 µM
SK-MEL-5 melanoma = conditions: 10 µM
UACC-62 melanoma = conditions: 10 µM
SK-MEL-28 melanoma = conditions: 10 µM
SK-MEL-2 melanoma = conditions: 10 µM
HL-60(TB) leukemia = conditions: 10 µM unless noted

Work on Cc1ccc2[nH]c(=S)n(-c3ccc(F)cc3)c(=O)c2c1 yielded a growth (NCI-H322M lung) of 99%, a growth (HOP-62 NSCLC) of 96.3% and a growth (A549/ATCC NSCLC) of 100%. It also gave a growth (COLO 205 colon) of 134%, a growth (DU-145 prostate) of 110% and a growth (MALME-3M melanoma) of 96.4%. For the same compound, the growth (SF-268 CNS) was 106%, the growth (SF-295 CNS) was 98.9% and the growth (SF-539 CNS) was 94.8%. For the same compound, the growth (UACC-257 melanoma) was 104%, the growth (M14 melanoma) was 100% and the growth (HCT-15 colon) was 98.9%. The growth (HT29 colon) was 107%, the growth (SNB-75 CNS) was 100% and the growth (SNB-19 CNS) was 90.3%. It also gave a growth (SK-MEL-5 melanoma) of 98.3%, a growth (UACC-62 melanoma) of 90.7% and a growth (SK-MEL-28 melanoma) of 101%. For the same compound, the growth (SK-MEL-2 melanoma) was 105% and the growth (HL-60(TB) leukemia) was 118%.
For CCC[Se]C(=O)c1ccc(C(=O)[Se]CCC)s1, the growth (NCI-H322M lung) was -33.4% (active), the growth (HOP-62 NSCLC) was -77.7% (active) and the growth (A549/ATCC NSCLC) was -46.2% (active). For the same compound, the growth (COLO 205 colon) was -85.7% (active), the growth (DU-145 prostate) was 9.92% (active) and the growth (MALME-3M melanoma) was -82.4% (active). For the same compound, the growth (SF-268 CNS) was 3.6% (active), the growth (SF-295 CNS) was -85.7% (active) and the growth (SF-539 CNS) was -84.7% (active). For the same compound, the growth (UACC-257 melanoma) was -53.7% (active), the growth (M14 melanoma) was -63.4% (active) and the growth (HCT-15 colon) was -71% (active). The growth (HT29 colon) was -58.5% (active), the growth (SNB-75 CNS) was -31.2% (active) and the growth (SNB-19 CNS) was -86.5% (active). For the same compound, the growth (SK-MEL-5 melanoma) was -76.3% (active), the growth (UACC-62 melanoma) was -64.9% (active) and the growth (SK-MEL-28 melanoma) was -62.9% (active). The growth (SK-MEL-2 melanoma) was -24.1% (active).
In the case of COC(=O)C[C@](O)(CCC(C)C)C(=O)O[C@@H]1C(OC)=C[C@]23CCCN2CCc2cc4c(cc2[C@H]13)OCO4, the growth (NCI-H322M lung) is reported as -25.1% (active), the growth (HOP-62 NSCLC) is reported as -50.4% (active) and the growth (A549/ATCC NSCLC) is reported as -27.1% (active). For the same compound, the growth (COLO 205 colon) was -84.7% (active), the growth (DU-145 prostate) was -26.7% (active) and the growth (MALME-3M melanoma) was -90.9% (active). The growth (SF-268 CNS) was -21.3% (active), the growth (SF-295 CNS) was -35.5% (active) and the growth (SF-539 CNS) was -77.1% (active). The growth (UACC-257 melanoma) was -66.7% (active), the growth (M14 melanoma) was -89% (active) and the growth (HCT-15 colon) was -32.9% (active). The growth (HT29 colon) was -62.1% (active), the growth (SNB-75 CNS) was -32.9% (active) and the growth (SNB-19 CNS) was -16.9% (active). The growth (SK-MEL-5 melanoma) was -95.4% (active), the growth (UACC-62 melanoma) was -92.5% (active) and the growth (SK-MEL-28 melanoma) was -68.8% (active). The growth (SK-MEL-2 melanoma) was -85.9% (active) and the growth (HL-60(TB) leukemia) was -31% (active).
